Screening data as filed in PubChem.
AmpC no deterg – AmpC beta-lactamase inhibition without detergent; P00811; AmpC nitrocefin hydrolysis, absorbance 480 nm, 0.0001% Triton; Potency, µM (top dose mostly 57.1 µM), most hits filed as inhibitors; hit rate 0.52% among 330,000; AID 485341; also: nearly all actives have a fitted effect of over 20% in size
Target sequence (P00811 whole entry, looked up): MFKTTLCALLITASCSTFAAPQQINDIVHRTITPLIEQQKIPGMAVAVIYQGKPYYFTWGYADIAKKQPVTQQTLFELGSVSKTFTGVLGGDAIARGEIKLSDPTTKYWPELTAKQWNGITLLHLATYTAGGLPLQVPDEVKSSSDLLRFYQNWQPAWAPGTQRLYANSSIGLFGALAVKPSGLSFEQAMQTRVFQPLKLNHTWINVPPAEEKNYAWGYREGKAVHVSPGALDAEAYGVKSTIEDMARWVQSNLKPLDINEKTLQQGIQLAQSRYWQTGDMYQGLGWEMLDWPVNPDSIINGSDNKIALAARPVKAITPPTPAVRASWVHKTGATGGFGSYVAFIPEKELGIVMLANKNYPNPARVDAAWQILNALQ
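20 mM phosphate pH 7.0 + 0.01% (detergent screen) or 0.0001% Triton X-100; 5.3 nM AmpC reagent; cpd preinc 15 min RT; nitrocefin (800 uM stock) to start; A480 q20 s × 4 min; Activity was normalised to no-enzyme and no-compound control wells.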
AmpC inh detg – inhibitors of E. coli AmpC beta-lactamase with detergent; AID 485294; Potency, µM (top dose mostly 114 µM), actives largely listed as inhibitors; AmpC hydrolysis of nitrocefin, absorbance 480 nm, 0.01% Triton; P00811; hit rate 0.041% among 370,000; also: nearly all actives have a fitted effect of over 25% in size
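AmpC (5.3 nM in the dispensed reagent) in 20 mM phosphate pH 7.0 with 0.01% (detergent screen) or 0.0001% Triton X-100 was preincubated with compounds for 15 min at room temperature. Nitrocefin was then added from an 800 uM solution, and hydrolysis was followed at 480 nm.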
Sm TGR block – blocks Schistosoma mansoni thioredoxin glutathione reductase | Q962Y6 | purified TGR, DTNB reduction, TNB absorbance 405 nm | Potency, µM (highest dose often 114 µM), hits mostly inhibitors | hit rate 3% among 360,000 | AID 485364; also: nearly all actives have a fitted effect of over 60% in size
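First, TGR (20 nM dispensed) and NADPH were mixed with compound. Second, a 15 min room-temperature incubation followed. Third, further NADPH and then DTNB were added to start the reaction. Finally, TNB absorbance was monitored kinetically.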
Of the large screens only hits and unclear results are named; the others gave an inactive call. A selection: hits, their analogues and other compounds. The true share with any hit is near 3.3%. Calls follow the shape of the dose curve; as a rule, active = well fitted curve in the direction sought with a large enough effect; inconclusive = small, poorly fitted or top-dose-only effect, or another doubt; inactive = no such curve, though single readings can be large; an effect the other way counts as inactive or inconclusive.

COc1ccc(CNS(=O)(=O)c2ccc(F)c(C(=O)Nc3c(C)cc(C)cc3C)c2)cc1	none (no result: AmpC no deterg)
COc1ccc(C(=O)N/N=C/c2sc(=O)n(Cc3cccc(C(=O)O)c3)c2Cl)cc1	Sm TGR block 22µM
CCOC(=O)c1ccc(N2C(=O)CC(N3CCC(O)(c4ccc(Cl)cc4)CC3)C2=O)cc1 (configuration not stated)	Sm TGR block 22µM
Cc1ccc2nc(-c3cc(N)cc(N)c3)oc2c1	Sm TGR block 50.1µM
NC(=O)CC1(CC(=O)O)CCCCC1	AmpC inh detg 71µM
O=C(CC1C(=O)NCCN1Cc1cccc(F)c1)NCCCN1CCCC1=O (configuration not stated)	AmpC inh detg inconclusive
CN1C(=O)C(C)(C)c2cc(S(=O)(=O)NCC3CCC(C(=O)NC4CCCCC4)CC3)ccc21 (configuration not stated)	none
Cc1sc(NC(=O)c2ccco2)c(C(c2cccnc2)N2CCCC2)c1C (configuration not stated)	Sm TGR block inconclusive
Cc1cccc(Cc2c(C)nc3nc(SCC(=O)NC4CCCCC4)nn3c2C)c1	none (no result: AmpC no deterg)
Cc1cc(C(=O)CSc2nnc(N)s2)c(C)n1CCc1ccc(Cl)cc1	AmpC inh detg inconclusive
O=C(CSc1nnc2c(n1)[nH]c1ccccc12)Nc1ccc2c(c1)OCO2	AmpC no deterg 8.9µM
CN(C=C1C(=O)CC(C)(C)CC1=O)CCN1CCNCC1	Sm TGR block 22µM
Cc1cc(N2CCCC2=O)ccc1S(=O)(=O)NC1CCCCC1	none
CCc1ccc(NC(=O)C2=CC(c3cccs3)=NS(=O)(=O)N2C)cc1	AmpC no deterg 17.8µM
COc1ccc(CCNC(=O)c2cc3c(F)cccc3s2)cc1OC	AmpC inh detg inconclusive
CN(CC(=O)Nc1n[nH]c(=S)s1)S(=O)(=O)c1cccc2cccnc12	none
CCn1cc(C=C2C(=O)c3ccccc3C2=O)c2ccccc21	AmpC inh detg inconclusive
CCN(CCn1cccn1)C(=O)c1cc(COc2cc(C)ccc2C)on1	none
O=C(CNc1cccc(S(=O)(=O)N2CCOCC2)c1)Nc1ccc(C(F)(F)F)cc1	AmpC inh detg inconclusive
CCC1CCC(NC(=O)Nc2cccc(OC)c2)CC1 (configuration not stated)	none
N#Cc1c(-c2ccccc2F)cc(-c2cccnc2)nc1N	AmpC inh detg inconclusive
CCCCn1nnc(NC(=O)c2ccc(-c3cccc(Cl)c3)o2)n1	Sm TGR block 25.1µM
COc1ccc(C(Nc2ccccn2)c2ccc3ccc(C)nc3c2O)cc1C (configuration not stated)	Sm TGR block 0.71µM (no result: AmpC no deterg)
COc1ccccc1N(C)S(=O)(=O)c1ccc(C)c(C(=O)Nc2nccs2)c1	AmpC inh detg inconclusive
COC1CCN(C(=O)c2ccc3oc(Cc4ccc(Cl)cc4)nc3c2)CC1	none
O=C(CC1Sc2ncnn2C1=O)Nc1ccc(Cl)cc1 (configuration not stated)	Sm TGR block 5.6µM
COc1ccc(C(=O)COC(=O)c2cc(=O)c3ccccc3o2)cc1	none (no result: AmpC inh detg, Sm TGR block)
COc1cc(C2C(C(=O)c3cccs3)=C(O)C(=O)N2c2cc(C)on2)ccc1O (configuration not stated)	AmpC inh detg inconclusive
S=C(NCCc1ccccc1)Nc1cccc2cnccc12	none
O=C(Nc1ccc2c(c1)OCO2)C1CCCN1C(=O)Nc1ccccc1 (configuration not stated)	none
CN1CCc2c(sc(NC(=O)c3ccc(S(=O)(=O)N4CCCCCC4)cc3)c2C(N)=O)C1	none
CCOC(=O)N/N=C(\C)c1ccccc1OC(F)F	none
CCc1cccc(NC(=O)c2cccc3c2C(=O)N(C2CCCCC2)C3)c1	AmpC inh detg inconclusive
O=C(C1CCCN(S(=O)(=O)c2ccccc2[N+](=O)[O-])C1)N1CCCC1 (configuration not stated)	none
Cc1ccc(/C(O)=C2/C(=O)C(=O)N(CCN3CCOCC3)C2c2cccnc2)cc1 (configuration not stated)	AmpC inh detg inconclusive
O=C1CC(Sc2nnnn2C2CCCCC2)C(=O)N1c1ccccc1 (configuration not stated)	Sm TGR block 3.2µM
Cc1ccc(-c2nc(S(=O)(=O)c3ccc(C)cc3)c(N(C)C)o2)cc1	Sm TGR block 2.5µM
O=S1(=O)C=C(Sc2nc3ccccc3s2)c2ccccc21	AmpC no deterg inconclusive, Sm TGR block 2.24µM
N#CC1=C(N)C(C#N)(C#N)C(c2cccnc2)C2CCCC=C12 (configuration not stated)	none
CS(=O)(=O)N1CCc2cc(C(=O)Nc3ccc(COCC(F)(F)F)cc3)ccc21	none
CCN1C(=O)C(CC(=O)Nc2ccccc2)S/C1=N\c1ccccn1 (configuration not stated)	none
C#CCNC(=O)C1=C[C@@H](c2cn(C(C)=O)c3ccccc23)C[C@@H](OCCCCO)O1	Sm TGR block 40µM
CCOC(=O)/C(=C/c1ccccc1)NC(=O)c1ccco1	none
COc1cc(CN2CCNC(=O)C2CC(=O)O)cc(OC)c1 (configuration not stated)	none
CCCCc1nc2cc(C(=O)NCc3cc(C)n(C)n3)ccc2o1	none
CC1(C)CC(=O)C(C=NCCN2CCOCC2)=C(O)C1	Sm TGR block inconclusive
COC(=O)c1c(NC(=O)c2ccco2)sc2c1CCN(C(C)C)C2	AmpC inh detg inconclusive
CCN1c2ccccc2-c2nc(SCC(=O)Nc3c(C)cc(C)cc3C)ncc2S1(=O)=O	none (no result: AmpC no deterg)
O=c1[nH]c2ccccc2c2oc(CCl)nc12	Sm TGR block 6.31µM
CC(=O)N/N=C\c1cccc(OC/C=C/c2ccccc2)c1	none
COc1ccc(-c2nc(CS(=O)CC(=O)NCc3ccc(Cl)cc3)c(C)o2)cc1OC (configuration not stated)	Sm TGR block 45µM
CCCn1c(N)c(C(=O)COC(=O)COc2ccc(Cl)c(C)c2)c(=O)n(C)c1=O	none
Cn1cc(S(=O)(=O)N2CCCC2)cc1C(=O)Nc1ccc(F)cc1F	none (no result: AmpC no deterg)
Cc1ccc(CNc2ncnc3c2c(-c2ccccc2)cn3-c2ccccc2)cc1	none (no result: AmpC no deterg)
COc1ccc(S(=O)(=O)n2nc(OC(C)=O)cc2N(C(C)=O)C(C)=O)cc1	Sm TGR block 22.4µM
CCC1c2ccc(C)n2CCN1C(=O)Nc1ccc(F)cc1 (configuration not stated)	AmpC inh detg inconclusive, Sm TGR block 10µM
c1cncc(-c2nc(-c3ccco3)cs2)c1	AmpC inh detg inconclusive, Sm TGR block 7.9µM
COCCn1nnnc1C(c1ccccc1OC)N1CCN(c2ccccc2F)CC1 (configuration not stated)	none
O=C(COC(=O)Cc1c(F)cccc1Cl)Nc1nnc(-c2ccccc2)o1	none
Clc1ccc(CN2CCN(c3ncccn3)CC2)c(Cl)c1	none
CCCn1nnc(NC(=O)c2ccc(-c3cccc(Cl)c3)o2)n1	none
N#CC(=Cc1ccc(O)cc1)C(N)=C(C#N)C#N	none
Cc1nn(CC(=O)NCCc2ccco2)c(=O)c2nn(-c3ccccc3)c(C)c12	Sm TGR block 32µM
O=C(Nc1c2c(nn1-c1cccc(Cl)c1)CS(=O)(=O)C2)c1ccco1	Sm TGR block 44.7µM
